High-throughput results deposited in PubChem by The Scripps Research Institute Molecular Screening Center.
A selection: hits, their analogues and other compounds. The true share with any hit is near 1.3%.
PME-1 inh: PME-1 (human) inhibition; recombinant PME-1, FP-Rh probe fluorescence polarization; Q9Y570; AID 2130; 320,000 tested, 0.53% active; inhibition, % at 5.9 µM;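 active = inhibition above the campaign mean of all compounds plus 3 SD, cut at about 26% in these data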;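 note: competitive labeling of PME-1 active site by serine hydrolase directed probe; inhibitors block probe labeling so polarization falls and inhibition rises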
LYPLA1 inh: LYPLA1 (human) inhibition in PME1 counter-screen; O75608; recombinant LYPLA1, FP-Rh probe fluorescence polarization; inhibition, % at 5.9 µM; 320,000 tested, 0.16% active;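 active = inhibition above the mean of all tested compounds plus 3 SD, set per campaign, cut at about 14% in these data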;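 note: inhibitors block serine hydrolase probe labeling of LYPLA1 so polarization falls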
Target sequence (O75608 whole entry, looked up): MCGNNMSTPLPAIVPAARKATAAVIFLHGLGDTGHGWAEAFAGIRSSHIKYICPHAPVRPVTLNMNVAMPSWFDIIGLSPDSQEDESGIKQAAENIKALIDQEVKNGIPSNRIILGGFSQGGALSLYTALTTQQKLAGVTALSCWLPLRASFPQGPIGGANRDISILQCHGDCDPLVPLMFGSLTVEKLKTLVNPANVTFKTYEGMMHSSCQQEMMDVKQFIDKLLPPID
Fam108B counter: Fam108B inhibition, counter-screen for RBBP9 inhibitors. recombinant Fam108B, FP-Rh probe fluorescence polarization. inhibition, % at 9.51 µM. 300,000 tested, 0.33% active. AID 1947;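 active = inhibition above the screen mean inhibition plus 3 SD, computed separately per campaign, cut at about 18% in these data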;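 note: inhibitors lower polarization as less probe binds the enzyme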
PREPL inh: human PREPL enzyme inhibition; recombinant PREPL, fluorescence polarization activity-based probe; Q4J6C6; inhibition, % at 5.96 µM; 320,000 tested, 0.68% active
LYPLA2 counter: LYPLA2 (human) inhibition in PME1 counter-screen | inhibition, % at 5.9 µM | O95372 | 320,000 tested, 0.38% active | recombinant LYPLA2, FP-Rh probe fluorescence polarization;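 active = inhibition above the screen-wide mean plus 3 SD, limit set per campaign, cut at about 26% in these data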
Target sequence (O95372 whole entry, looked up): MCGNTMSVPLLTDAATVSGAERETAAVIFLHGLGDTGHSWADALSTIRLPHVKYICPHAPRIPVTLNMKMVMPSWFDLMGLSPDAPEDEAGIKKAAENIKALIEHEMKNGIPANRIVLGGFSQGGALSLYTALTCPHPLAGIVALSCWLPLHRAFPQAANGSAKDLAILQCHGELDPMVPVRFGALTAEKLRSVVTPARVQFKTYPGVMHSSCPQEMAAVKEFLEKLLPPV
PREPL confirm: confirmation of human PREPL enzyme inhibitors | 2,000 tested, 67% active | recombinant PREPL, fluorescence polarization activity probe | shares compounds with PREPL inh | inhibition, % at 5.96 µM
A number is an active result; 0 = inactive; - = no result shown. Cut-off read from the data, not from the text of the source, unless noted: active = inhibition above about 43%; inactive = the rest.

SMILES | PME-1 inh | LYPLA1 inh | Fam108B counter | PREPL inh | LYPLA2 counter | PREPL confirm
Cn1c(CNC(=O)CCNC(=O)c2ccc(F)c(F)c2)cc(=O)n(C)c1=O | 0 | 0 | 0 | 0 | 0 | -
Nc1c(C(=O)NC2CCCC2)c2nc3ccccc3nc2n1N | 0 | 0 | 0 | 44 | 0 | 0
O=S(=O)(c1ccc(-c2csc(=Nc3ccccc3)n2CCCN2CCOCC2)cc1)N1CCOCC1 | 0 | 0 | 0 | 44 | 0 | 52
CCCOc1ccccc1-n1sc2c(c1=S)-c1cc(OC)cc3c1N(C(=O)C3=O)C2(C)C | 0 | 0 | 0 | 51.8 | 0 | 57.2
CC(C)NC(=O)c1sc(=S)n2c1[nH]c(=O)c1ccc(C(=O)NCCc3ccc(Cl)cc3)cc12 | 0 | 0 | 0 | 70 | 0 | 80
COCCn1c(SC(C)C(=O)Nc2ccc(Cl)cn2)nnc1-c1ccncc1 (centres undefined) | 0 | 0 | 0 | 0 | 0 | -
Nc1cc(Cl)ccc1N1CCCC1 | 0 | 0 | 0 | 0 | 0 | -
CCCCN(C(=O)c1[nH]c(C)c(C(=O)OCC)c1C)c1c(N)n(CCCC)c(=O)[nH]c1=O | 0 | 0 | 0 | 0 | 0 | -
CCN1CCN(C(=O)C(C)Nc2ccc(OC)cc2OC)CC1 (centres undefined) | 0 | 0 | 0 | 50.4 | 0 | 46.0
COc1ccc(/C=N/NC(=O)c2cnccn2)cc1O | 0 | 0 | 0 | 0 | 0 | -
Cc1ccc(-c2csc(=Nc3cccnc3)n2CCCn2ccnc2)cc1C | 0 | 0 | 0 | 46.7 | 0 | 56.9
O=C(NCCCN1CCN(c2ccccc2F)CC1)Nc1ccc(F)cc1 | 0 | 0 | 0 | 0 | 0 | -
Fc1ccc(-c2n[nH]c(=S)c3ccccc23)cc1 | 0 | 0 | 0 | 0 | 0 | -
CCOC(=O)c1c(C)n(CC(O)c2ccccc2)c2ccc(O)cc12 (centres undefined) | 0 | 0 | 0 | 171 | 0 | 0
COc1ccc(-n2c(N)c(C(=O)NCc3ccco3)c3nc4ccccc4nc32)cc1 | 0 | 0 | 0 | 0 | 0 | -
Cc1cc(OC(C)C(=O)N2C[C@H]3C[C@@H](C2)c2cccc(=O)n2C3)c2c(C)c(C)c(=O)oc2c1 (some centres undefined) | 0 | 0 | 0 | 0 | 0 | -
CCOC(=O)c1cnc(-n2nc(C)cc2C)nc1NCCc1ccccc1 | 0 | 0 | 0 | 58.3 | 0 | 54.5
CC(C)CN(CCNC(=O)CN1N=C(c2ccc(Cl)cc2)CCC1=O)CC(C)C | 0 | 0 | 0 | 49.4 | 0 | 0
N#Cc1ccc(CSc2nnc(-c3cccnc3)n2-c2ccccc2)cc1 | 0 | 0 | 0 | 46 | 0 | 0
CN(C)c1ccc(NC(=O)c2ccc(Cn3cc([N+](=O)[O-])cn3)cc2)cc1 | 0 | 0 | 0 | 48 | 0 | 57
Cc1ccc(C(=O)c2coc3ccc(O)c(CN4CCN(C)CC4)c23)cc1 | 0 | 0 | 0 | 44 | 0 | 0
O=C(Nc1ccc(NC(=O)N2CCN(c3ccccc3O)CC2)cc1)N1CCN(c2ccccc2O)CC1 | 0 | 0 | 0 | 55.9 | 0 | 51.7
O=[N+]([O-])c1cccc(COc2ncnc3cc([N+](=O)[O-])ccc23)c1 | 0 | 0 | 0 | 47.1 | 0 | 0
Cc1ccn2c(-c3csc(NCc4ccccc4)n3)c(C)nc2c1 | 0 | 0 | 0 | 45 | 0 | 45
O=C(O)CCN1C(=O)/C(=C/c2ccc(-c3nc4ccccc4s3)o2)SC1=S | 0 | 0 | 0 | 0 | 0 | -
SMILES | PME-1 inh | LYPLA1 inh | Fam108B counter | PREPL inh | LYPLA2 counter | PREPL confirm
COc1cc(C=NNc2ccc(S(=O)(=O)Nc3ccccc3C(=O)O)cc2[N+](=O)[O-])ccc1O | - | - | - | 55.0 | - | 0
N=C1/C(=C\c2coc3ccccc3c2=O)C(=O)N=C2SC(c3ccncc3)=NN12 | 0 | 0 | 0 | 0 | 0 | -
COc1cc2cc(CCCOC(=O)CCCC(=O)O)oc(=O)c2cc1OC | 0 | 0 | - | 0 | 0 | -
Cc1ccc(N(CC(=O)NCC2CCCO2)C(=O)CCC(=O)Nc2nccs2)cc1 (centres undefined) | 0 | 0 | 0 | 43 | 0 | 0
COc1ccc2[nH]c3c(N4CC(C)OC(C)C4)ncnc3c2c1 (centres undefined) | 0 | 0 | 0 | 0 | 0 | -
CCOC(=O)c1ncccc1NC(=O)CC(=O)Nc1cccnc1C(=O)OCC | 0 | 0 | 0 | 0 | 0 | -
COC(=O)N/N=C/c1ccccc1OCc1ccccc1 | 0 | 0 | 0 | 0 | 0 | -
COc1ccccc1NC(=O)COC(=O)c1cc2ccccc2cc1O | 0 | 0 | - | 0 | 0 | -
